Consider 70 molecules from PubChem BioAssay AID1458 (National Center for Advancing Translational Sciences (NCATS), 2008).

About 5,900 (2.8%) of roughly 210,000 compounds were called active. Where a call stands in place of a potency, no number is given. Another 5% or so got no clear call; they are omitted. The sample holds actives, similar compounds and a random draw of the others, so the mix is not that of the screen. The call rests on the fitted dose curve; in most records, active means well fitted activation curve with a large enough effect; inconclusive means small, poorly fitted or top-dose-only effect; inactive means no such curve, though single readings can be large or run the other way.
Potency means the concentration at half of the fitted maximal effect.

A short description of this test: qHTS Assay for Enhancers of SMN2 Splice Variant Expression. Further: nearly all actives have a fitted effect of over 55% in size. To be noted: HEK293 SMN2-luciferase splicing reporter, luminescence, 30-36 h; series mostly up to 46.1 µM. Put shortly: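 HEK293 cells carry an SMN2 […]–luciferase reporter in which exon 7 inclusion puts luciferase in frame. Cells were plated 10-12 h before compound addition, then incubated 30-36 h at 37C. ONE-Glo luminescence was read; sodium butyrate at 4.5 mM final served as control.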
(In qHTS, concentration-response curves come from the screen itself.)
As for `CCOC(=O)c1ccccc1NC(=O)CCc1c(C)nc2c(c1C)c(=O)n(C)c(=O)n2C`, the Potency entry is “inactive”. For the molecule `O=C(Nc1ccon1)c1sc2ccccc2c1Cl`, the Potency is 17.8 µM (active). The entry for `Cc1ccccc1CNC(=O)Cn1c(C)c2cnn(-c3ccccc3)c(=O)c2c1C` is “inactive”; for `Cc1cc(C)nc(N2CCC(C(=O)Nc3ccc4c(c3)OCCO4)CC2)n1` it is “inactive”; for `O=C(CCN1C(=O)c2ccncc2C1=O)Nc1ccc2c(c1)OCCO2` it is “inactive”. Regarding `Cc1ccsc1C(=O)N/N=C/c1ccc([N+](=O)[O-])cc1`, the Potency is 12.6 µM (active).

As to `COc1ccc(/C=C2\NC(=O)[C@@H]3Cc4ccccc4CN3C2=O)cc1`, the Potency entry was “inactive”. The value for `CCOc1ccccc1NC(=O)c1ccc2c(c1)CCN2S(=O)(=O)c1ccc(C)cc1` was “inactive”; that for `CCOc1cc(/C=C(\C#N)C(=O)Nc2ccccc2C)ccc1OCc1cc(=O)n2nc(CC)sc2n1` was “inactive”; that for `COCCNc1ncnc2ccc(-c3ccccc3CN(C)C)cc12` was “inactive”.

On to `COc1ccc(Cn2cc(C(=O)c3ccc(C)cc3)c(=O)c3cc(OC)c(OC)cc32)cc1`, for which the Potency result was “inactive”. With `COc1cccc(-c2nc3n(n2)C(c2ccccc2Cl)C(C(N)=O)=C(C)N3)c1` (stereo not given), the Potency was 15.8 µM (active). On to `O=C(Cc1nn[nH]n1)NCCC1=CCCCC1`, for which the Potency entry was “inactive”. As to `CCOc1cccc(C(=O)Nc2cccnc2)c1`, the Potency result was “inactive”.

As for `COc1ccc(OC)c(Nc2nc(-c3ccc(O)c(O)c3)cs2)c1`, the Potency was 17.8 µM (active). The entry for `C/C=C(\C)C(=O)O[C@H]1CC(C)=C2C(=O)C=C(C)C2[C@@H]2OC(=O)[C@@](C)(OC(=O)C=C(C)C)C21` (stereo not given in full) is “inactive”; for `COc1ccc(OC)c(/C=C/C(=O)OCC(=O)Nc2ccc3c(c2)OCCO3)c1` it is “inactive”.

As for `COc1ccc(Cl)cc1-n1c(CCC(=O)O)ccc1-c1ccc(C)cc1`, the Potency result is “inactive”. As for `NS(=O)(=O)c1cc(C(=O)NCCOc2ccccc2)c(Cl)cc1Cl`, the Potency result was “inactive”.

Take `COc1ccccc1NC(=O)c1oc2ccccc2c1NC(=O)C(C)C`: the Potency entry was “inactive”. Consider `C/C(=N\NC(=O)c1nc(C)cc(C)n1)c1ccccc1`, for which the Potency is 11.2 µM (active). Take `O=C(c1ccc(Cl)cc1)n1nc(-c2cccnc2)nc1NCc1ccc(F)cc1`: the Potency entry was “inactive”. The entry for `Cc1c(NC(=O)Nc2ccc(F)c(Cl)c2)c(=O)n(-c2ccccc2)n1C` is “inactive”. With `CCCCNC(=O)c1ccc2c(c1)NC(=O)C(C(C)C)N2` (stereo not given), the Potency result is “inactive”.

For `CCc1cc2c(cc(C(=O)OC)n2Cc2nc(-c3ccc(C)cc3)oc2C)s1`, the Potency entry is “inactive”.

As for `Cc1nn(C(=O)c2ccoc2C)c(N)c1-c1ccccc1`, the Potency was 12.6 µM (active). In the case of `Cc1ccc(CNC(=O)CCc2c(C)nc3nc(CNC(=O)OC(C)(C)C)nn3c2C)cc1`, the Potency result was “inactive”. Consider `CC(=O)Nc1ccc(-c2csc(NC(=O)Nc3ccccc3)n2)cc1`, for which the Potency result was “inactive”.

With `CNC(=S)N/N=C/c1ccc(OCc2ccccc2)c(Br)c1`, the Potency result is “inactive”. Regarding `O=C(Nc1ccccc1)c1ccccc1NC(=O)C(F)(F)F`, the Potency is 10 µM (active). `Cc1ccc(C(=O)CSc2nc3ccccc3c(=O)n2N)o1`: the Potency is 15.8 µM (active). With `CC(C)CC(NS(=O)(=O)c1ccc2c(c1)oc(=O)n2C)C(=O)NCc1ccccc1Cl` (stereo not given), the Potency result is “inactive”.

With `CCOc1ccc(CCNC(=O)c2csc3c2CCCCC3)cc1`, the Potency result is “inactive”. Consider `c1ccc(Nc2nc(-c3ccncc3)cs2)nc1`, for which the Potency is 12.6 µM (active). The entry for `CCCNC(=O)CCn1nc(-c2ccccc2)c2ccccc2c1=O` is “inactive”; for `O=C(NCc1ccc2c(c1)OCO2)c1ccc(Cl)s1` it is “inactive”. For the molecule `CCOC(=O)c1c(NC(=O)Cc2coc3ccc(CC)cc23)sc2c1CCC2`, the Potency result was “inactive”. For the molecule `CCOc1ccc2nc(Nc3nc4ccc(NC(C)=O)cc4s3)sc2c1`, the Potency entry was “inactive”.

In the case of `O=C(Cc1cccc2ccccc12)NCCC1=CCCCC1`, the Potency entry was “inactive”. Consider `CCC(C)[C@@H](N)C(=O)O` (stereo not given in full), for which the Potency result was “inactive”. For the molecule `CCOc1ccc(C2C(C(=O)Nc3ccc(Cl)cc3)=C(C)Nc3nc(C(F)(F)F)nn32)cc1` (stereo not given), the Potency entry is “inactive”. For the molecule `Cc1cc(C)cc(NC(c2nnc(-c3cccc(F)c3)o2)c2ccc(F)cc2Cl)c1` (stereo not given), the Potency entry is “inactive”. Turning to `Cc1cccc(NC(=O)Cn2c(C(F)(F)F)nc3ccccc32)c1C`, the Potency entry is “inactive”. For `O=c1oc2ccccc2cc1-c1cn(-c2ccccc2)c(=S)[nH]1`, the Potency result was “inactive”. As to `CCOC(=O)c1c(C)[nH]c(C(=O)NCc2ccccc2OC)c1C`, the Potency is 10 µM (active).

For the molecule `COc1ccc(-c2nc3nc(C)cc(C)n3c2Nc2c(C)cccc2C)cc1`, the Potency entry was “inactive”.

As to `O=C(NC1=NCCS1)c1ccc(Cl)s1`, the Potency is 15.8 µM (active).

Regarding `Cc1cccc(N2CCN(c3c(CN4CCCC4)c(=O)oc4ccccc34)CC2)c1C`, the Potency entry was “inactive”.

With `COc1ccc(N2CCN(C(=O)CSc3ncnc4c3cnn4-c3ccc(OC)cc3)CC2)cc1`, the Potency result is “inactive”. As for `COc1ccc(C(=O)Nc2nncs2)c(OC)c1`, the Potency was 11.2 µM (active).

Consider `Clc1ccc(-c2nnc(SCc3nc4ccccc4s3)o2)cc1`, for which the Potency result is “inactive”. `Cc1ccc(F)cc1NC(=O)CCSc1nc(-c2ccco2)cc(C(F)(F)F)n1`: the Potency result is “inactive”. Consider `CCOC(=O)c1c(NC(=O)/C(C#N)=C/c2ccccc2)sc2c1CCC2`, for which the Potency result is “inactive”. For `CCOC(=O)c1c(C)[nH]c2c1-c1ccccc1C(=O)C2=O`, the Potency entry was “inactive”. Take `CCOc1ccc(CCNC(=O)Cn2nc(CC)n3c(cc4sc(CC)cc43)c2=O)cc1OCC`: the Potency entry was “inactive”. With `Cc1cccc(C)c1Nc1nnc(SCC(=O)Nc2sccc2C#N)s1`, the Potency result was “inactive”. In the case of `Cc1ccc(C(=O)NNC(=O)c2cccs2)cc1`, the Potency entry is “inactive”. Regarding `O=C(CC1Oc2ccccc2NC1=O)NCc1ccc(F)cc1` (stereo not given), the Potency result is “inactive”.

For `Cn1c(=O)c2sccc2n2c(CCC(=O)NCc3ccccc3Cl)nnc12`, the Potency result is “inactive”. Consider `Cc1ccc(Cl)cc1NC(=O)CCS(=O)(=O)c1ccc(Br)s1`, for which the Potency result is “inactive”. On to `COc1ccc(/C=N/NC(=O)c2cccc(C(F)(F)F)c2)cc1`, for which the Potency result was “inactive”. The value for `Cc1ccc(Cl)cc1NC(=O)C1CCCN(c2cnccn2)C1` (stereo not given) was “inactive”; that for `Cc1nc(NC(=O)C23CCC(C)(C(=O)O2)C3(C)C)sc1C` (stereo not given) was “inactive”.

On to `COc1ccc(N2CCN(Cc3nc4c(c(=O)[nH]c(=O)n4C)n3Cc3ccc(Cl)cc3)CC2)cc1`, for which the Potency result was “inactive”.

For the molecule `Cc1ccc(CN(C(=O)COc2ccc(Cl)cc2C)C2CCS(=O)(=O)C2)o1` (stereo not given), the Potency result is “inactive”. Turning to `Cc1ccc(C)c(N2CCN(Cc3nnc(-c4ccccc4)o3)CC2)c1`, the Potency entry was “inactive”. The value for `O=C(CSc1cccc[n+]1[O-])c1ccc(-c2ccccc2)cc1` was 12.6 µM (active); that for `CC(C)c1ccc2oc(-c3cc(NC(=O)c4cccs4)ccc3Cl)nc2c1` was “inactive”; that for `Cc1ccc(C)c(Cn2c(C(=O)O)c(CNCc3cccs3)c3ccccc32)c1` was “inactive”.

Turning to `COc1ccc(-c2cc(-c3ccc(F)cc3)nc3c2COc2ccccc2-3)cc1`, the Potency entry was “inactive”.
